Reference: the supplement of paper PMC10849652
Of roughly 7,900 targets only a part is listed; those with a hit were picked by preference. About 0.6% of all pairs of compound and target were hits. A number with no mark means an inactive call.

Columns and labels:
Assay in all cases: log2 fold change, soluble protein after heating vs DMSO (PISA); higher = thermal stabilisation; K562 cells, 10 uM, 30 min; active = over 0.2 and 3.5 SD of the protein, either way, in both replicates (recomputed)
[1] = compound: COC1=CC=C(C=C1)CN2C=CC3=C2C=C(C=C3)C(=O)NO
Method in brief: (§1)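 Soluble protein was quantified by TMTpro 16plex LC-MS/MS after channel sums were equalised. It was obtained as the supernatant after 21,000xg for 90 min from pooled aliquots of K562 cells (2×10^6 cells/mL, 10 μM compound, 30 min) heated for 3 min across 48°C-58°C and extracted in PBS with 0.5% NP-40 at 4°C. Thermal stability values are relative to control samples and come from duplicates. They are given as log2 fold changes.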

filanesib = compound: CON(C)C(=O)N1N=C(c2cc(F)ccc2F)S[C@@]1(CCCN)c1ccccc1 [filanesib]
Method in brief: as §1

zotarolimus = compound: CO[C@H]1C[C@@H]2CC[C@@H](C)[C@@](O)(O2)C(=O)C(=O)N2CCCC[C@H]2C(=O)O[C@H]([C@H](C)C[C@@H]2CC[C@H](n3cnnn3)[C@H](OC)C2)CC(=O)[C@H](C)/C=C(\C)[C@@H](O)[C@@H](OC)C(=O)[C@H](C)C[C@H](C)/C=C/C=C/C=C/1C [zotarolimus]
Method in brief: as §1

idasanutlin = compound: COc1cc(C(=O)O)ccc1NC(=O)[C@@H]1N[C@@H](CC(C)(C)C)[C@](C#N)(c2ccc(Cl)cc2F)[C@H]1c1cccc(Cl)c1F [idasanutlin]
Method in brief: as §1

alisertib = compound: COc1cc(Nc2ncc3c(n2)-c2ccc(Cl)cc2C(c2c(F)cccc2OC)=NC3)ccc1C(=O)O [alisertib]
Method in brief: as §1

[2] = compound: COc1cc2nc(-c3cc(F)ccc3O)nc(N[C@@H]3CNC[C@H]3C(C)(C)O)c2cc1OC
Method in brief: as §1

gefitinib = compound: COc1cc2ncnc(Nc3ccc(F)c(Cl)c3)c2cc1OCCCN1CCOCC1 [gefitinib]
Method in brief: as §1

[3] = compound: COc1cccc2cc(-c3nc([C@H]4CC[C@H](C(=O)O)CC4)n4ncnc(N)c34)[nH]c12
Method in brief: as §1

lapatinib = compound: CS(=O)(=O)CCNCc1ccc(-c2ccc3ncnc(Nc4ccc(OCc5cccc(F)c5)c(Cl)c4)c3c2)o1 [lapatinib]
Method in brief: as §1

pictilisib = compound: CS(=O)(=O)N1CCN(Cc2cc3nc(-c4cccc5[nH]ncc45)nc(N4CCOCC4)c3s2)CC1 [pictilisib]
Method in brief: as §1

UniProt A6NHL2, sequence (A6NHL2 whole entry, looked up): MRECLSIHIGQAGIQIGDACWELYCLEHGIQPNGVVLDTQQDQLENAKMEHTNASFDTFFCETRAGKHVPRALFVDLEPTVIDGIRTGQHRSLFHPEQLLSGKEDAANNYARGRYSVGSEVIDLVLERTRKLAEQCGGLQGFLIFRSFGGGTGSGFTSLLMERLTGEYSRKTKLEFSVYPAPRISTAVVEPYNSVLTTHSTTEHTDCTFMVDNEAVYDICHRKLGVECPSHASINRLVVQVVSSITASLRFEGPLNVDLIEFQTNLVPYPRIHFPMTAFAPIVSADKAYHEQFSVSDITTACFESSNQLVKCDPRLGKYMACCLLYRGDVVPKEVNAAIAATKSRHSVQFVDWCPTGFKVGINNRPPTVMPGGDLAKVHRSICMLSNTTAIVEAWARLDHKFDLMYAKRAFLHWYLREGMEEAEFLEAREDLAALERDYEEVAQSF
UniProt O60701, sequence (O60701 whole entry, looked up): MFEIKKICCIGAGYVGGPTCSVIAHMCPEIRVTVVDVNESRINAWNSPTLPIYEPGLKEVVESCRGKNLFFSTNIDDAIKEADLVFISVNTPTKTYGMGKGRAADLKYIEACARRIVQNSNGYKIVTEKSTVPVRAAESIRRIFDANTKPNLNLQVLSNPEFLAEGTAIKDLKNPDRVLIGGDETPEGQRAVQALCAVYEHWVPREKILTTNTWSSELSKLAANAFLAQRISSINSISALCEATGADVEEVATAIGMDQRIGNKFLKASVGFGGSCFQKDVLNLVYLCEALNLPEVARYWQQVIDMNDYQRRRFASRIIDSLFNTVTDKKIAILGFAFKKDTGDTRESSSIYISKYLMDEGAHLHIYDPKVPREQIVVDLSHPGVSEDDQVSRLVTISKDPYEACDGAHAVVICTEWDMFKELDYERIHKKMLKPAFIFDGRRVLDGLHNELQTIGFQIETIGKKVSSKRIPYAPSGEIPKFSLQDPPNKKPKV
UniProt Q12768, sequence (Q12768 whole entry, looked up): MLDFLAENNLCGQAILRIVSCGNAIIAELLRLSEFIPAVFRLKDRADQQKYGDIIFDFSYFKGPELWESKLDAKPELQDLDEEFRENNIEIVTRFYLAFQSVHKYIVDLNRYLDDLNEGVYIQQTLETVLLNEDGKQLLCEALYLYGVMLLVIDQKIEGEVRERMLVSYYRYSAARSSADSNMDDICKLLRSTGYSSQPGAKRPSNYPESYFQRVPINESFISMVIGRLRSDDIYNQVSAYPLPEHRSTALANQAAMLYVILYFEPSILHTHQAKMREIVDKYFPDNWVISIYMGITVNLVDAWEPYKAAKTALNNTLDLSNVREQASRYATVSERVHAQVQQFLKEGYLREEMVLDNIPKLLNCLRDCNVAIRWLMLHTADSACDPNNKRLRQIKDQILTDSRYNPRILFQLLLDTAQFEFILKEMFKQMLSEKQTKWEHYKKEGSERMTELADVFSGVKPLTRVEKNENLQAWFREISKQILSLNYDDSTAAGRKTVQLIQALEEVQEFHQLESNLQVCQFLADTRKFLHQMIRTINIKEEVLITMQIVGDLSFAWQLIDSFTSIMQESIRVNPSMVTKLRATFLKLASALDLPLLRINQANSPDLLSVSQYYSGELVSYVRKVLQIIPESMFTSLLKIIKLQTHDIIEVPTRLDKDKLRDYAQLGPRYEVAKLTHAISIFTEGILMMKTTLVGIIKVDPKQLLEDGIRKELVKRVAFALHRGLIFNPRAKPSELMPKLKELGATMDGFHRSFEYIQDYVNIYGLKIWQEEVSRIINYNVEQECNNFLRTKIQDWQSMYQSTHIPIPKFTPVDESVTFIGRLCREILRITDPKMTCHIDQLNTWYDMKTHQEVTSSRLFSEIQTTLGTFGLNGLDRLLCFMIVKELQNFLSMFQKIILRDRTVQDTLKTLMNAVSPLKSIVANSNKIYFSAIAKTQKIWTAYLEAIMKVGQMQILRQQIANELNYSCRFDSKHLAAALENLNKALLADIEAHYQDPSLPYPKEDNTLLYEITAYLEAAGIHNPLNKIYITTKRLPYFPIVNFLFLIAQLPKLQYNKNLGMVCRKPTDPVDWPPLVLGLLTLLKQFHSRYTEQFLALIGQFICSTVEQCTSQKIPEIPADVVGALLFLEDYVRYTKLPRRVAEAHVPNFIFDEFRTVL
UniProt Q9Y5L0, sequence (Q9Y5L0 whole entry, looked up): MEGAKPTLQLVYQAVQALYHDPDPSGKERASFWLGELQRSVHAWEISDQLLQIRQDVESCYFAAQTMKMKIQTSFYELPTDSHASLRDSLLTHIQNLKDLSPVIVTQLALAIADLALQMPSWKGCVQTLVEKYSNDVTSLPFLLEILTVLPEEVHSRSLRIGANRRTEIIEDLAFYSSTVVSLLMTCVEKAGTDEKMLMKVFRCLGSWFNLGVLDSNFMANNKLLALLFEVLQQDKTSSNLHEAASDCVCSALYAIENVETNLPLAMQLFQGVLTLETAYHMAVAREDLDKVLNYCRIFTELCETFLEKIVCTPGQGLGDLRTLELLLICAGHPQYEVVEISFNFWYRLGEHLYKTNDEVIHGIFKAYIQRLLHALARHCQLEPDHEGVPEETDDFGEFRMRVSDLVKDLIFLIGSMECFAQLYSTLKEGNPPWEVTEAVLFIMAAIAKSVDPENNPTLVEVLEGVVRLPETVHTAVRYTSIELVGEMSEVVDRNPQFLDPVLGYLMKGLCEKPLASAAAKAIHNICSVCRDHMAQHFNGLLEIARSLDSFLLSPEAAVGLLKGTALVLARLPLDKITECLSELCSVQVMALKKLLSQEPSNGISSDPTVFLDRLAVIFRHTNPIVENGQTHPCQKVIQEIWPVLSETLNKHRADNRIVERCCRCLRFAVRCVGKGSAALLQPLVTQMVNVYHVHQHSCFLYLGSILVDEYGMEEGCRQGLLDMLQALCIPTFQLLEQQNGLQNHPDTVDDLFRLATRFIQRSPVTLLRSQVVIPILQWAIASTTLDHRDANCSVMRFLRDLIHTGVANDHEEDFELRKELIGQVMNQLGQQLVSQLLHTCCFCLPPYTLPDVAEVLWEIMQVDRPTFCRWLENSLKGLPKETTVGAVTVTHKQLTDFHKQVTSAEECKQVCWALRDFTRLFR
UniProt Q9H269, sequence (Q9H269 whole entry, looked up): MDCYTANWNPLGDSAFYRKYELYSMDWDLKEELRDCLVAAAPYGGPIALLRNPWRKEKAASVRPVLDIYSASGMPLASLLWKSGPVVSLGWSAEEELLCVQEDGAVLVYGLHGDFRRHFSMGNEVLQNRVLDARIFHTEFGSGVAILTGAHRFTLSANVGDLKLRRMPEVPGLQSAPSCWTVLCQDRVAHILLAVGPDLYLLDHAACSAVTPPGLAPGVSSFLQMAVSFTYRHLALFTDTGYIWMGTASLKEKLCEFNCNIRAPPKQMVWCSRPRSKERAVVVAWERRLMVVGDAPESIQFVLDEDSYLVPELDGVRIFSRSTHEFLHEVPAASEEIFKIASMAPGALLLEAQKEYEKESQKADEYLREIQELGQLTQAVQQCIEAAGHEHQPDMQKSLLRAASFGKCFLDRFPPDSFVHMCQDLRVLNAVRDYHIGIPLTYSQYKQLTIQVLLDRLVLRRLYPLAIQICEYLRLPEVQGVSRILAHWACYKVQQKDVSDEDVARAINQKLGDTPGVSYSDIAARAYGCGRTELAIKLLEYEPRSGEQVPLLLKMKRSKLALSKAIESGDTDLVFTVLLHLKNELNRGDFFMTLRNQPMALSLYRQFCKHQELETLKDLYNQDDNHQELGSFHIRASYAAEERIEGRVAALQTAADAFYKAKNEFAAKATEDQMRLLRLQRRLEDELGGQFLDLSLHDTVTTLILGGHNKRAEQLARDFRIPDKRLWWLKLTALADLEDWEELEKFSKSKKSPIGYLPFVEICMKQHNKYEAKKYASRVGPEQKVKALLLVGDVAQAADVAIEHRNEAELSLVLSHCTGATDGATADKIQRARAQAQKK
UniProt P13010, sequence (P13010 whole entry, looked up): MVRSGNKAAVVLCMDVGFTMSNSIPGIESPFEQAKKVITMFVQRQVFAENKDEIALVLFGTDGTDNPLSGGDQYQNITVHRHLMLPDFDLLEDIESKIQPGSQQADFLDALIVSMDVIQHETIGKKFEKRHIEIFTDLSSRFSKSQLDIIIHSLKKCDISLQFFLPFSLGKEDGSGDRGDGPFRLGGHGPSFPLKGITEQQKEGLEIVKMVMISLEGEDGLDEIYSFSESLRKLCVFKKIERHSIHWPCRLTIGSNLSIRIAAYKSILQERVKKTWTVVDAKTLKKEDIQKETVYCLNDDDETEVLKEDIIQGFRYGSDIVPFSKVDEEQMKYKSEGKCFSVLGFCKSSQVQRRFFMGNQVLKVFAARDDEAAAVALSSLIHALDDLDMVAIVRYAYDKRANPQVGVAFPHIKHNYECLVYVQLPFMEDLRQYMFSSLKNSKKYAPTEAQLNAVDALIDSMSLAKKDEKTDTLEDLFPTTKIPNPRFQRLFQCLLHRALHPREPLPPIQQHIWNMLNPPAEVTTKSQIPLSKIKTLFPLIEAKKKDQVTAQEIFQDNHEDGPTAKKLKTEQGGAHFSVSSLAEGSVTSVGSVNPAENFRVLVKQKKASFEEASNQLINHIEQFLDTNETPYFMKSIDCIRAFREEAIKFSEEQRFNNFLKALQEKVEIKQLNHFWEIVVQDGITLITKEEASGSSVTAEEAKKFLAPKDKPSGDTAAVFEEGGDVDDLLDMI
UniProt Q15388, sequence (Q15388 whole entry, looked up): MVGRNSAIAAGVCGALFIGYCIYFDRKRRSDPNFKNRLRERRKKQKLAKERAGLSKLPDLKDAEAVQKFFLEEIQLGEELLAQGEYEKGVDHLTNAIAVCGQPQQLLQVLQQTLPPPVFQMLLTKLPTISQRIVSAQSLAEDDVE
UniProt Q92890, sequence (Q92890 whole entry, looked up): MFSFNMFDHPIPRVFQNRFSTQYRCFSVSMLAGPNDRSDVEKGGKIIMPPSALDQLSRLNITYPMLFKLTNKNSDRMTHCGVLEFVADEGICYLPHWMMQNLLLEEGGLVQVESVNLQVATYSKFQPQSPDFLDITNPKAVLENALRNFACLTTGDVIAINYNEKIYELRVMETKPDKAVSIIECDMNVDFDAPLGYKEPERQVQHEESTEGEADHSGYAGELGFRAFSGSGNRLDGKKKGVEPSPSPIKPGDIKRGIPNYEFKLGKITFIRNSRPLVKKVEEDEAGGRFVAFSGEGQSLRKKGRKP

Row | Target | log2 fold change [1] | log2 fold change (filanesib) | log2 fold change (zotarolimus) | log2 fold change (idasanutlin) | log2 fold change (alisertib) | log2 fold change [2] | log2 fold change (gefitinib) | log2 fold change [3] | log2 fold change (lapatinib) | log2 fold change (pictilisib)
1 | TMEM9B (UniProt Q9NQ34) | 0.001 | -0.039 | 0.014 | 0.036 | -0.032 | 0.011 | -0.047 | -0.068 | -0.118 | 0.07
2 | TUBA4A (UniProt P68366) | 0.032 | -0.108 | 0.044 | -0.108 | -0.027 | -0.043 | 0.019 | 0.071 | 0.04 | 0.04
3 | TPR (UniProt P12270) | -0.048 | 0.115 | 0.049 | 0.055 | -0.076 | 0.065 | -0.056 | -0.06 | 0.044 | 0.036
4 | UGDH (UniProt O60701) | 0.164 | 0.001 | 0.053 | -0.043 | 0.067 | 0.04 | 0.118 | 0.059 | -0.036 | 0.022
5 | UFD1 isoform 1 (UniProt Q92890) | 0.225 (active) | -0.033 | -0.028 | -0.043 | -0.023 | -0.052 | -0.001 | 0.033 | 0.018 | -0.037
6 | TNPO3 (UniProt Q9Y5L0) | 0.053 | -0.094 | 0.036 | -0.074 | -0.064 | -0.035 | -0.012 | -0.004 | -0.035 | 0.077
7 | VARS2, A0A0G2JL52 | 0.061 | -0.078 | 0.001 | -0.04 | -0.01 | -0.017 | -0.009 | 0.064 | 0.022 | 0.024
8 | WARS2 (UniProt Q9UGM6) | -0.072 | -0.089 | -0.034 | 0.014 | -0.025 | 0.062 | -0.035 | 0 | -0.127 | 0.037
9 | VPS16 (UniProt Q9H269) | 0.018 | -0.093 | 0.033 | -0.065 | -0.056 | -0.009 | -0.1 | -0.017 | -0.006 | -0.044
10 | XPNPEP1 isoform 3 (UniProt Q9NQW7) | 0.006 | -0.121 | 0.026 | -0.023 | 0.028 | -0.009 | 0.004 | 0.038 | 0.01 | 0.068
11 | WASHC3 (UniProt Q9Y3C0) | 0.108 | -0.061 | 0.001 | 0.068 | 0.077 | 0.002 | -0.014 | 0.042 | -0.029 | 0.05
12 | TXNL1 (UniProt O43396) | 0.169 | 0.075 | 0.047 | -0.003 | -0.005 | 0.084 | 0.05 | -0.001 | 0.006 | 0.017
13 | TRIM4 (UniProt Q9C037) | -0.066 | 0.003 | 0.056 | -0.208 | -0.088 | 0.129 | -0.155 | -0.137 | -0.011 | 0.202
14 | USP7 (UniProt Q93009) | 0.034 | -0.14 | -0.007 | -0.053 | 0.144 | 0.039 | 0.04 | 0.019 | -0.029 | 0.002
15 | WASHC5 (UniProt Q12768) | -0.059 | -0.017 | 0.043 | 0.034 | -0.088 | 0.083 | 0.044 | -0.021 | -0.024 | -0.05
16 | TUBAL3 (UniProt A6NHL2) | -0.037 | -0.058 | -0.064 | -0.218 | 0.048 | 0 | -0.059 | 0.015 | 0.075 | 0.052
17 | WDR37 isoform 2 (UniProt Q9Y2I8) | 0.033 | 0.117 | -0.063 | 0.081 | -0.018 | 0.034 | -0.006 | -0.029 | 0.035 | 0.046
18 | XPO6 (UniProt Q96QU8) | -0.453 | -0.074 | 0.047 | -0.079 | 0.171 | 0.064 | -0.029 | -0.052 | -0.055 | -0.025
19 | WEE1 (UniProt P30291) | -0.157 | 0.217 | -0.068 | 0.356 | -0.322 | 0.039 | -0.083 | -0.615 | 0.125 | -0.095
20 | USP48 isoform 8 (UniProt Q86UV5) | 0.155 | -0.075 | 0.089 | -0.03 | 0.12 | -0.267 | 0.093 | -0.018 | 0.002 | 0.016
21 | TOMM20 (UniProt Q15388) | -0.011 | -0.213 | 0.005 | -0.022 | -0.029 | -0.25 | 0.005 | -0.001 | 0.045 | 0.007
22 | TOMM5 isoform 2 (UniProt Q8N4H5) | -0.027 | 0.079 | 0.045 | 0.137 | -0.141 | -0.021 | 0.073 | 0.044 | -0.016 | -0.086
23 | USP34 (UniProt Q70CQ2) | 0.021 | 0.011 | -0.03 | -0.239 | 0.021 | 0 | -0.024 | -0.073 | 0.011 | 0.135
24 | UBR2 (UniProt Q8IWV8) | -0.016 | 0.027 | -0.105 | 0.054 | -0.041 | 0.024 | -0.021 | 0.061 | 0.052 | 0.036
25 | TTI1 (UniProt O43156) | -0.031 | 0.081 | 0.091 | -0.097 | -0.112 | 0.02 | -0.057 | -0.019 | -0.008 | 0.049
26 | XRCC5 (UniProt P13010) | 0.19 | -0.049 | 0.087 | 0.014 | 0.061 | -0.232 | 0.076 | -0.087 | 0.024 | -0.047
27 | UTP14A (UniProt Q9BVJ6) | -0.114 | 0.336 | -0.022 | 0.161 | -0.077 | -0.111 | -0.062 | -0.138 | 0.156 | -0.174
